Results: PubChem BioAssay (Tox21)
A number with no mark means an inactive call. The source made the active and inactive calls. Calls follow the shape of the dose curve; as a rule, active = well fitted curve in the direction sought with a large enough effect in the repeat runs; inconclusive = weak or mixed curves; inactive = flat fitted curve, though single readings scatter.

test: qHTS assay to test for compound auto fluorescence at 535 nm (green) in HEK293 cell free culture (AID 720682); conditions: cell-free medium, green autofluorescence 485/535 nm, active compounds read high; series mostly up to 91.3 µM; activity change: at the top concentration
Excerpt: U.S. Tox21 Program National Center for Advancing Translational Sciences [NCATS] NIH Chemical Genomics Center [NCGC] U.S. Environmental Protection Agency [EPA] National Institutes of Environmental Health Sciences [NIEHS] National Toxicology Program [NTP] U.S. Food and Drug Administration [FDA] Tox21 Assay Overview: Compound auto fluorescence often interferes with screening of the compound library against various biological targets and signaling pathways. Some of these compounds may have fluorophoric properties. Such properties may interfere with the assay outputs resulting in false positives and/or negatives. To decrease such complications and ensure the compound activities are relevant in terms of biological response, the Tox21 10K compound library was screened for auto fluorescence. From the fluorophores used as reporter signals in our screening assays, the auto fluorescence equivalencies of compounds against three fluorophores have been evaluated: Triamterene, Fluorescein and Rose Bengal sodium for blue, green and red fluorescence, respectively. The fluorescence intensities were measured using Excitation/Emission wavelengths at 405/460nm, 485/535nm and 540/590nm for blue, green and red labels, respectively. This assay includes the green fluorescence data.
Tox21 Assay Protocol Summary: 5 uL of culture medium (DMEM containing 10% FBS) per well was dispensed into black wall/clear bottom 1536-well plates using a Multidrop Combi Dispenser (ThermoFisher Scientific, Waltham, MA). After 23 nL compound or DMSO vehicle was transferred into assay plate by a pintool work station (Kalypsys, San Diego, CA), fluorescence intensities in the assay plates were measured by an Envision (PerkinElmer, Shelton, CT) plate reader using three labels for measuring blue, green and red fluorescence at […] 460, 535 and 590nm respectively.
% is scaled to controls: 0 for no effect and ±100 for the full control effect.

Compound	activity change	outcome
Cc1cc(N)c2cc(NC(=O)Nc3ccc4nc(C)cc(N)c4c3)ccc2n1	0.0235% [at 46 µM]	–
C/C=C/C(=O)CC	0.0169% [at 18.6 µM]	–
COc1cccc(N(C)C(=S)Oc2ccc3c(c2)CCCC3)n1	-0.0159% [at 46 µM]	–
C[N+](C)(C)CCOC(=O)CCC(=O)OCC[N+](C)(C)C	-0.0215% [at 46 µM]	–
CCCCC(=O)OCC(=O)[C@H]1[C@H](C)C[C@H]2[C@@H]3C[C@H](F)C4=CC(=O)C=C[C@]4(C)[C@@]3(F)[C@@H](O)C[C@@]21C	-0.0896% [at 46 µM]	–
O=C(OCCc1ccccc1)c1ccccc1	0.0151%	–
COc1ccc(C(=O)c2ccc(OC)cc2O)c(O)c1	0.0496%	–
CCOC(=O)C(F)(F)F	-0.0043%	–
CCC(Cl)CCC(Cl)C(Cl)CC(Cl)C(Cl)C(Cl)CCl (stereo not given)	0.0151%	–
c1cc(CCCc2ccncc2)ccn1	0.0389%	–
O=C(O)c1ccc(-n2nc(-c3ccccc3O)nc2-c2ccccc2O)cc1	0.0168% [at 46 µM]	–
CCCCC/C=C\C/C=C\CCCCCCCC(=O)NC(C)c1ccccc1 (stereo not given)	0.0729% [at 46 µM]	–
NCC(=O)CCC(=O)O	0.0092% [at 46 µM]	–
CNCCCN1c2ccccc2CCc2ccccc21	0.0761% [at 18.6 µM]	–
CN(C)c1ccc(CCO)cc1	0.0133%	–
OC[C@H]1O[C@@H](OCCc2ccc(O)cc2)[C@H](O)[C@@H](O)[C@@H]1O	0.0447% [at 46 µM]	–
CC(=O)NO	0.113% [at 46 µM]	–
CCCCCCCCCOS(=O)(=O)O	-0.0629%	–
C#Cc1cccc(Nc2ncnc3cc(OCCOC)c(OCCOC)cc23)c1	-0.108% [at 46 µM]	–
CN(C)CCCN1c2ccccc2Sc2ccccc21	-0.0157% [at 18.6 µM]	–

Compound	activity change	outcome
O=C1CCCCCCCCCCCC(=O)OCCO1	0.0168%	–
OC(CN1CCC(Cc2ccc(F)cc2)CC1)c1ccc(Cl)cc1 (stereo not given)	-0.108% [at 46 µM]	–
CCCCCCc1ccc(-c2ccc(C#N)cc2)cc1	-0.0666%	–
CCCNCC(O)COc1ccccc1C(=O)CCc1ccccc1 (stereo not given)	0.121% [at 46 µM]	–
CC(C)Nc1ccc(NC(C)C)c2c1C(=O)c1ccccc1C2=O	-0.0763% [at 46 µM]	–
Cc1cccc(C)c1NC(=O)CN(CC(=O)O)CC(=O)O	-0.022% [at 46 µM]	–
C=CC1CC2C=CC1C2 (stereo not given)	-0.0254%	–
C=C(C)C(=O)OCCOCC	0.0566%	–
C[N+]1(C)CCC(OC(=O)C(O)(c2ccccc2)C2CCCC2)C1 (stereo not given)	–	inactive
CC1=CC[C@H](C(C)C)C=C1	0.0661%	–
OCCN1CCN(CCCN2c3ccccc3C=Cc3ccccc32)CC1	–	inactive
CN(Cc1ccc(C(C)(C)C)cc1)Cc1cccc2ccccc12	–	inactive
Cc1nn(C)c(Oc2ccccc2)c1/C=N/OCc1ccc(C(=O)OC(C)(C)C)cc1	0.0264%	–
CCc1c(C(=O)NN2CCCCC2)nn(-c2ccc(Cl)cc2Cl)c1-c1ccc(Br)cc1	0.0091%	–
CCOC(=O)c1cccnc1	0.137% [at 46 µM]	–
CN1CCC(=C2c3ccccc3Sc3ccccc32)CC1	-0.202% [at 46 µM]	–
COc1ccc(S(=O)(=O)N2C(=O)[C@@](c3ccccc3OC)(N3C[C@H](O)C[C@H]3C(=O)N(C)C)c3cc(Cl)ccc32)c(OC)c1	0.0175%	–
CCCCCCCCCCCCN1CCCCCC1=O	0.0844%	–
CN(C)C(=O)NC1(c2ccccc2)CCN(CC[C@@]2(c3ccc(F)c(F)c3)CN(C(=O)c3ccccc3)CCO2)CC1	-0.0145%	–
COC(C)(C)CCO	0.0149%	–
